For 17 compounds, growth results are on record in PubChem BioAssay (NCI).

Holding throughout (test): NCI-60 one-dose screen, 48 h (100 = growth as untreated, 0 = no growth, -100 = all killed)
In one assay the test system is T-47D breast. Conditions: 10 µM.
The test system of the next assay is BT-549 breast. Conditions: 10 µM unless noted.
A further assay deals with MDA-MB-435 melanoma. Conditions: 10 µM unless noted.
The test system of a further assay is SW-620 colon. To be noted: 10 µM unless noted.
In a further assay the test system is MCF7 breast. Conditions: 10 µM unless noted.
A further assay deals with HCT-116 colon. To be noted: 10 µM unless noted.
A further assay concerns HCC-2998 colon. Conditions: 10 µM unless noted.
The subject of another assay is KM12 colon. Conditions: 10 µM unless noted.

The panel holds about 83,000 compounds, 20% with a hit somewhere; the sample as a whole holds those more often.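 Cells were grown in 96-well plates and exposed to the test compound at a single concentration for 48 hours; results are reported as percent growth, with values below 10 considered active.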 Unmarked numbers belong to inactive results. Calls of active or inactive are those of the source.

As to `O=C1NC(=S)S/C1=C\c1cccc([N+](=O)[O-])c1`, the growth with T-47D breast is 90.2%; in the assay with BT-549 breast, 81.2%; with MDA-MB-435 melanoma, 93.7%; with SW-620 colon, 115%; in the assay on MCF7 breast it was 87.8%; with HCT-116 colon, 93.2%. For the same compound, the growth in the assay on HCC-2998 colon was 87.4%; in the assay with KM12 colon it was 103%.
Turning to `CON=C1C[C@]2(C[C@@H]3C[C@@H](C/C=C(\C)C[C@@H](C)/C=C/C=C4\CO[C@@H]5[C@H](O)C(C)=C[C@@H](C(=O)O3)[C@]45O)O2)O[C@H](/C(C)=C/C(C)C)[C@H]1C`, the growth in the assay with T-47D breast is 29.7%; in the assay with BT-549 breast, 89.2%; in the assay with MDA-MB-435 melanoma, 43.7%; with SW-620 colon, 34.5%; in the assay on MCF7 breast, 42%; with HCT-116 colon it was 17.8%. The growth with HCC-2998 colon was 48.7%; in the assay with KM12 colon, 33.4%.
As to `CC(C)N1CCN(c2ccc(OC[C@H]3CO[C@](Cn4cncn4)(c4ccc(Cl)cc4Cl)O3)cc2)CC1`, the growth in the assay on T-47D breast is 105%; in the assay with BT-549 breast, 84.4%; in the assay with MDA-MB-435 melanoma it was 69.7%; in the assay on SW-620 colon, 98.4%; in the assay with MCF7 breast, 95%; with HCT-116 colon, 77.7%. Besides, the results for the growth in the assay on HCC-2998 colon and with KM12 colon were 104% and 95.4%, respectively.
`Cc1cc(NS(=O)(=O)c2ccc(NC(=O)COc3ccc(-c4cc5ccccc5[nH]4)cc3)cc2)no1`: the growth in the assay on T-47D breast was -19.8% (active); in the assay with BT-549 breast, 11.9%; in the assay with MDA-MB-435 melanoma, -11.9% (active); in the assay with SW-620 colon, 15.9%; with MCF7 breast, 1.1% (active); in the assay with HCT-116 colon, 2.8% (active). The growth was -1.25% (active) in the assay with HCC-2998 colon and 10.3% in the assay with KM12 colon.
Consider `O=C(Nc1ccc(Cl)c(Cl)c1)OCn1ncc2ccc([N+](=O)[O-])cc21`, for which the growth in the assay on T-47D breast was 80%; in the assay on BT-549 breast it was 78.5%; in the assay with MDA-MB-435 melanoma, 94.3%; in the assay on SW-620 colon, 106%; with MCF7 breast, 85.9%; in the assay on HCT-116 colon, 80.7%. For the same compound, the results for the growth in the assay with HCC-2998 colon and in the assay with KM12 colon were 93.8% and 86.2%, respectively.
As to `CC(C)OC1=C(Cl)C(=O)c2ccccc2C1=O`, the growth with T-47D breast was -24.6% (active); in the assay on BT-549 breast, 59.7%; in the assay with MDA-MB-435 melanoma, 97.3%; in the assay with SW-620 colon, 56.6%; in the assay with MCF7 breast it was 73.2%; in the assay with HCT-116 colon it was 39.4%. The growth in the assay with KM12 colon is 41.2%.
With `O=[N+]([O-])c1cc2c(cc1Br)-c1ccccc1C2`, the growth in the assay on T-47D breast was 14.9%; with BT-549 breast it was 76.8%; in the assay on MDA-MB-435 melanoma, 94.7%; with SW-620 colon, 83.6%; in the assay on MCF7 breast, 3.07% (active); in the assay on HCT-116 colon, 84%. In addition, in the assay on KM12 colon, the growth is 58.5%.
With `Cc1nc2cc(Nc3nc(Nc4ccc(F)cc4)nc(-c4ccc(Cl)cc4)n3)ccc2n1Cc1ccccc1`, the growth is 30.7% in the assay with T-47D breast; 101% with BT-549 breast; 66.2% with MDA-MB-435 melanoma; 68.1% with SW-620 colon; 42.4% in the assay on MCF7 breast; 50.3% in the assay with HCT-116 colon. Besides, the growth in the assay on HCC-2998 colon was 81.6%; in the assay on KM12 colon, 37.2%.
Take `COc1cccc(OC(=O)c2ccccc2)c1OC(=O)c1ccccc1`: the growth in the assay on T-47D breast is 80.2%; in the assay on BT-549 breast, 83.4%; with MDA-MB-435 melanoma, -16.4% (active); in the assay with SW-620 colon, 40.1%; in the assay with MCF7 breast, 47.4%; in the assay with HCT-116 colon, 51.3%. In addition, in the assay on KM12 colon, the growth was 45.2%.
As for `COc1ccc(-c2cc(=O)oc3c4c(ccc23)OCN(Cc2ccc(F)cc2)C4)cc1`, the growth in the assay with T-47D breast is 62.8%; in the assay with BT-549 breast, 66%; in the assay on MDA-MB-435 melanoma, 59.6%; in the assay with SW-620 colon, 66.2%; in the assay with MCF7 breast, 48.8%; in the assay with HCT-116 colon it was 39.6%. Besides, the growth in the assay on KM12 colon was 79.4%.
In the case of `COc1ccc(-n2c(SCc3cc(OC)c(OC)c(OC)c3)nc3ccc(C)cc3c2=O)c(OC)c1`, the growth is 33.1% in the assay with T-47D breast; 32.1% with BT-549 breast; -55% (active) in the assay on MDA-MB-435 melanoma; 21% in the assay on SW-620 colon; 15.5% in the assay on MCF7 breast; 18.1% in the assay with HCT-116 colon. For the same compound, the values for the growth with HCC-2998 colon and in the assay on KM12 colon were 45.5% and 18.1%, respectively.
Regarding `CC(C)NCC(O)COc1ccc(CCOCC2CC2)cc1` (centres undefined), the growth with T-47D breast was 103%; in the assay with BT-549 breast it was 116%; in the assay with MDA-MB-435 melanoma it was 103%; in the assay with SW-620 colon, 102%; in the assay on MCF7 breast, 107%; in the assay on HCT-116 colon it was 106%. Further, the growth with KM12 colon was 113%.
Regarding `COc1cc(C2=NN(c3ccc(S(N)(=O)=O)cc3)C(c3ccc(Cl)cc3)C2)cc(OC)c1OC` (centres undefined), the growth is 20.4% in the assay with T-47D breast; 57.9% with BT-549 breast; 29.2% in the assay on MDA-MB-435 melanoma; 44.3% with SW-620 colon; 25.2% with MCF7 breast; 23.2% in the assay on HCT-116 colon. The growth in the assay with HCC-2998 colon is 45.9%; in the assay with KM12 colon, 37.6%.
`CN1CCC(OC2c3ccccc3CCc3ccccc32)CC1`: the growth in the assay on T-47D breast was 94.9%; in the assay with BT-549 breast, 90.7%; with MDA-MB-435 melanoma, 95.5%; in the assay with SW-620 colon it was 95.1%; with MCF7 breast, 90.5%; in the assay with HCT-116 colon, 98.4%. Also, in the assay on KM12 colon, the growth is 102%.
On to `Brc1ccccc1Nc1ccc2nnc(-c3ccncc3)n2n1`, for which the growth in the assay on T-47D breast is 80.6%; in the assay on BT-549 breast, 107%; in the assay on MDA-MB-435 melanoma, 105%; in the assay with SW-620 colon, 102%; with MCF7 breast, 84.9%; in the assay with HCT-116 colon it was 94.9%. For the same compound, the growth is 113% in the assay with HCC-2998 colon and 94.1% in the assay on KM12 colon.
Regarding `C=C(C)COC(=O)c1ccccc1C(=O)OCC1(C)CO1` (centres undefined), the growth in the assay with T-47D breast was 102%; in the assay with BT-549 breast, 102%; in the assay on MDA-MB-435 melanoma it was 106%; in the assay with SW-620 colon it was 105%; in the assay with MCF7 breast, 104%; in the assay with HCT-116 colon it was 105%. In the assay with KM12 colon, the growth was 112%.
As to `COc1ncnc2c1ncn2C/C(Br)=C(\Br)CCl`, the growth is 1.25% (active) with T-47D breast; 70.2% in the assay with BT-549 breast; 3.99% (active) in the assay with MDA-MB-435 melanoma; -73.6% (active) in the assay with SW-620 colon; 0.237% (active) in the assay with MCF7 breast; -82.3% (active) with HCT-116 colon. In addition, the growth in the assay on HCC-2998 colon is 89.8%; in the assay with KM12 colon, -5.61% (active).
